# Assay results published in PubChem BioAssay AID602293 (National Center for Advancing Translational Sciences (NCATS), 2012).
# About 30 (2%) of roughly 1,300 compounds were called active. Another 10% or so got no clear call; they are omitted. The call rests on the fitted dose curve; in most records, active means well fitted inhibition curve with a large enough effect; inconclusive means small, poorly fitted or top-dose-only effect; inactive means flat fitted curve, though single readings scatter. Only a selection was taken, and actives are over-represented in it overall.
# Experiment: qHTS for antagonists of the Thyroid Stimulation Hormone Receptor: Hit Validation in HTRF Activity in a Luteinizing Hormone Receptor Cell Line
# Details: LHR-expressing cell line, cAMP HTRF, antagonist mode; series mostly up to 58 µM; activity change, negative = inhibition: at the top concentration
# Source text: The thyroid-stimulating hormone receptor (TSHR) is a member of the 7 trans-membrane-spanning receptor (7TMR) family of cell surface receptors. TSHR-mediated hyperthyroidism is important in thyroid pathology. The development of small molecule antagonists of TSHR may lead to therapeutic approaches for TSHR-mediated hyperthyroidism caused by constitutively activating mutations or stimulating auto-antibodies associated with Graves' disease. Graves' disease is the leading cause of hyperthyroidism and is caused by autoantibodies that stimulate TSHR (TsAbs) causing thyroid growth and unregulated overproduction of thyroid hormones and existing treatments have liabilities (agranulocytosis). In addition, TSHRs are known to be expressed in multiple extrathyroidal tissues including bone, brain, kidney, testis, fat and cells of the immune system but the role of the TSHR in these tissues is not clear. Therefore, TSHR antagonists/inverse agonists could be used as probes of extrathyroidal TSHR function. Finally, TSHR inverse agonists, which are a subclass of antagonists that inhibit agonist-independent (or basal or constitutive) TSHR signaling, could be used to inhibit TSH-independent signaling in patients with recurrent or metastatic thyroid cancer who are receiving thyroid hormone to suppress TSH.
# In collaboration between scientist from the NCGC and the NIDDK, a miniaturized HTRF high-throughput screen was developed. It's a cell based assay, where an anti cAMP antibody contains a fluorescent cryptate tag (excitation 337 nm; emission 620 nm) and the acceptor is cAMP-d2 (excitation 620 nm; emission 665 nm). When antibody and cAMP-d2 interact and are excited by a 337 nm light, a FRET occurs resulting in emission at 665 nm. The assay is competition between cAMP-d2 and cAMP (from the cell lysate). The homogeneous protocol allows for one step dispense after stimulation that is automation friendly. In order to confirm specificity of the compounds to the TSHR, a confirmatory assay was conducted on a similar family member, the Luteinizing Hormone (LH) receptor, transfected into a HEK 293 cell line, using an orthogonal detection technology to measure cAMP stimulation: antibody-based Homogeneous Time Resolved Fluorescence (HTRF).
# NIH Chemical Genomics Center [NCGC]
# NIH Molecular Libraries Probe Centers Network [MLPCN]
# Assay Provider: Marvin Gershengorn, NIDDK
# Homogeneous Time Resolved Fluorescence (HTRF) cAMP Assay. HEK 293 cells stably transfected with a vector containing the LH receptor and maintained under hygromycin selection were obtained from the laboratory of Dr. Marvin Gershengorn. Compounds were assayed using a HTRF cAMP detection kit (Cisbio) on the LH receptor transfected cell line. Briefly, 750 cells were plated in 2.5 ul/well of complete media (DMEM containing 10 % FCS, and 100 uM RO 20-1724) in 1536 well solid bottom white plates and 23 nl/well compound in DMSO solution or controls was added. Following 30 minute incubation at room temperature, 2.5 ul/well of labeled d2 cAMP and 2.5 ul/well of anti-cAMP antibody (both diluted 1:20 in lysis buffer) were added to each well using a flying reagent dispenser (Aurora Discovery, San Diego) . Plates were measured using the Envision plate reader (PerkinElmer, Boston, MA) with excitation at 330 nm and emissions of 615 nm and 660 nm.
# On the % scale 0 is the no-effect control and ±100 the full control effect; potency means the concentration at half of the fitted maximal effect.
SMILES,"activity change, negative = inhibition",Potency
Cc1ccc(C[n+]2c(-c3ccc(C)cc3)cc(-c3ccc(C)cc3)cc2-c2ccc(C)cc2)cc1,–,37.9 µM (active)
Cc1ccc(-c2cc(-c3ccccc3)cc(-c3ccccc3)[n+]2-c2ccccc2)cc1,–,42.6 µM (active)
C[C@]12CC[C@H]3C(CCC4(O)CC(O)CC[C@]34C=O)C1=CC[C@H]2c1ccc(=O)oc1 (stereo not given in full),-4.69% (inactive),–
C[C@H]1O[C@@H](OC2CC[C@]3(C=O)[C@H]4CC[C@]5(C)[C@@H](C6=CC(=O)OC6)CC[C@]5(O)[C@@H]4CC[C@]3(O)C2)CC2OC(C)(C)OC21 (stereo not given in full),-0.216% (inactive),–
CC(=O)c1ccc2c(c1)C1C(Cl)C(Sc3ccccc3[N+](=O)[O-])CC1C(C(=O)O)N2 (stereo not given),-4.58% (inactive),–
COC(=O)C1=C(c2ccc(OC(F)(F)F)cc2)C[C@@H]2CC[C@H]1N2C(=O)N1CCC(C)CC1,-4.89% (inactive),–
COc1cc2c(cc1/C=C/[N+](=O)[O-])OCO2,-4.92% (inactive),–
Oc1ccc(-[n+]2c(-c3ccccc3)cc(-c3ccccc3)cc2-c2ccccc2)cc1,–,39.8 µM (active)
N#CC(C#N)=NNc1ccc(-n2ccc(C(F)(F)F)n2)cc1,-4.9% (inactive),–
CN(C)CC1Oc2ccccc2OC1(O)c1ccccc1 (stereo not given),-2.31% (inactive),–
COC(=O)C1=C(c2ccc(-c3ccccc3)c(F)c2)C[C@@H]2CC[C@H]1N2C(=O)NCC1CC1,-6.08% (inactive),–
OCC[n+]1c2ccccc2nc2ccc(N3CCOCC3)cc21,-8.16% (inactive),–
COc1ccc(-[n+]2c(-c3ccccc3)cc(-c3ccc(C)cc3)cc2-c2ccccc2)cc1,-4.98% (inactive),–
O=C(C1CCN(c2nc3ccc(Br)cc3s2)CC1)N1CCC2(CC1)OCCO2,-2.84% (inactive),–
COC(=O)C1=C(c2ccc(-c3ccccc3)c(F)c2)C[C@@H]2CC[C@H]1N2C(=O)N1CCOCC1,-5.52% (inactive),–
